The record followed here is PubChem BioAssay (Tox21).

Each structure is given as a SMILES string. Records with an inconclusive call do not appear. Values without a mark were called inactive. The source made the active and inactive calls. Calls follow the shape of the full dose curve. Positions of bridges follow the written chain, without caps; N, C: chain ends. Non-standard residues stand in square brackets, D forms with d. Residues, ends and D or L forms follow the SMILES beside them. hArg = N=C(N)NCCCC[C@H](N)C(=O)O; Mpa = O=C(O)CCS
% is scaled to controls: 0 for no effect and ±100 for the full control effect.

A short description of this experiment: qHTS assay to identify small molecule agonists or antagonists of the thyroid stimulating hormone receptor (TSHR) signaling pathway - wild type cell line counter screen (AID 1259384). As to conditions: HEK293 wild type, cAMP HTRF counter-screen, active compounds read high; series mostly up to 92.4 µM. An excerpt:
U.S. Tox21 Program National Center for Advancing Translational Sciences [NCATS] NIH Chemical Genomics Center [NCGC] U.S. Environmental Protection Agency [EPA] National Institutes of Environmental Health Sciences [NIEHS] National Toxicology Program [NTP] U.S. Food and Drug Administration [FDA] Tox21 Assay Overview: TSHR is the receptor for thyrotropin (thyroid stimulating hormone or TSH), a member of the glycoprotein hormone family. TSH is released by the anterior pituitary gland and is the main regulator of thyroid gland growth and development. Upon binding circulating thyrotropin, a G-protein signal cascade activates adenylyl cyclase and […] cAMP concentration is increased. cAMP is a key second messenger involved extensively in cellular signal transduction pathways associated with the majority of G-protein coupled receptors (GPCRs). The activation of these GPCRs by neurotransmitters, lipids, nucleotides, peptides and hormones results in the activation or the inhibition of plasma membrane-bound adenylate cyclase through heterotrimeric G-proteins. A cell-based TSHR-Hek293 assay can be used to identify TSHR agonists. To eliminate the false positive compounds identified from screening a cell-based TSHR-Hek293 cell line, cAMP assay in a wild type Hek293 cells was used as a counter screening.
Tox21 Assay Protocol Summary: Hek293 cells (wild type) were dispensed at 800 cells/4 uL/well in 1536-well white plates using a Multidrop dispenser. After the assay plates were incubated at a 37 C/5% CO2 incubator for 18 hrs, 23 nL of compounds dissolved in DMSO, positive controls or DMSO only was transferred to the assay plate by a pin tool, followed by 1 ul medium containing Ro20-1724. After 30 min of incubation at room temperature, 2.5 ul/well of cAMP-d2 and 2.5 ul/well of anti-cAMP-cryptate were added respectively into the assay plates using a Flying Reagent Dispenser. The plates were incubated at room temperature for 1 hr. The fluorescence intensity in the plates was measured using an Envision plate reader. Each test compound was measured at 15 concentrations and in triplicates.
`CC/C=C\CCOC(=O)c1ccccc1O`: the compound was classed as inactive.

On to `Cc1ccnc(N)c1`, for which the compound was called inactive.

Turning to `O=NN(CCCl)C(=O)NC1CCCCC1`, the result was inactive.

Turning to `COc1ccc(CCO)cc1`, the result was inactive.

Take `CCO[Si](CC)(OCC)OCC`: the result was inactive.

For the compound `COc1nc(N)nc2nc[nH]c12`, the compound was called inactive.

In the case of `CCCCCCC1(C)CCC(=O)O1` (stereo not given), the result was inactive.

Consider `O=C(CN1CCNCC1)NC1CCCCC1`, for which the outcome was inactive.

For the compound `CCCCCc1cccc(=O)o1`, the call was inactive.

`CC(=O)OCC(=O)Nc1cc(C#N)cc(NC(=O)COC(C)=O)c1Cl`: the result was inactive.

In the case of `O=C(O)CNC(=O)CNC(=O)CNC(=O)CSC(=O)c1ccccc1`, the compound was classed as inactive.

For `NC(=O)[C@@H]1CSSCCC(=O)N[C@@H](CCCCN=C(N)N)C(=O)NCC(=O)N[C@@H](CC(=O)O)C(=O)N[C@@H](Cc2c[nH]c3ccccc23)C(=O)N2CCC[C@H]2C(=O)N1` ([Mpa][hArg]GDWPC-NH2; disulfide 1-7), the call was inactive.

`NCc1ccc(S(N)(=O)=O)cc1`: the call was inactive.

`CCCCCCCCCOC(=O)CCCCC(=O)OCCCCCCC`: the compound was called inactive.

As for `OC1(c2ccc(Cl)cc2)CCNCC1`, the result was inactive.

Consider `O=C1CCCCO1`, for which the compound was classed as inactive.

Turning to `N#CCC(=O)NN`, the call was inactive.

As for `C=CCOC(=O)CCCCCC`, the outcome was inactive.

Consider `CCOCCOCC`, for which the call was inactive.

For `CCNC(=O)NCc1cccc(Cl)c1`, the compound was called inactive.

Regarding `COc1cc2c(cc1OC)C(=O)C(CC1CCN(Cc3ccccc3)CC1)C2` (stereo not given), the compound was classed as inactive.

As for `CCCCCC(C)O` (stereo not given), the compound was classed as inactive.

Turning to `Nc1nnnn1-c1ccccc1`, the result was inactive.

`Cc1ccc2c(c1)C(=O)c1ccccc1C2=O`: the call was inactive.

Turning to `CC(C)OC(=O)CCC(=O)OC(C)C`, the call was inactive.

As to `CCCC(CC)c1ccccc1` (stereo not given), the compound was classed as inactive.

For `O=C1c2ccccc2C(=O)c2cc(Cl)ccc21`, the cAMP activity change is 2.64% [at 8.39 µM].

Take `Cc1ccc(N)cc1S(=O)(=O)O`: the call was inactive.

Consider `Cc1ccc(C)c([N+](=O)[O-])c1`, for which the outcome was inactive.

As for `C[Si]1(C)O[Si](C)(C)O[Si](C)(C)O[Si](C)(C)O[Si](C)(C)O1`, the compound was classed as inactive.

Take `C=Cc1ccc(C(C)(C)C)cc1`: the result was inactive.

As to `CN1CCOC(c2ccccc2)c2ccccc2C1` (stereo not given), the outcome was inactive.

Take `CCCCCCCCCCCCCCCCCCOCCO`: the cAMP activity change was -0.284% [at 18.9 µM].

Take `CCCCCCCCCCOC(C)=O`: the compound was called inactive.

As for `C=CCCCC`, the outcome was inactive.

`CC(O)COC(C)(C)C` (stereo not given): the outcome was inactive.

For `C/C(=C1\CCOC(=O)S1)N(C=O)Cc1cnc(C)nc1N`, the call was inactive.

As to `CC(C)NCC(O)c1ccc2ccccc2c1` (stereo not given), the call was inactive.

Consider `O=C(CCCl)NCCc1ccccc1`, for which the outcome was inactive.

On to `Cn1c(=O)c2[nH]c(Br)nc2n(C)c1=O`, for which the compound was classed as inactive.
